# Laboratory results published in PubChem BioAssay AID1986 (Sanford-Burnham Center for Chemical Genomics, 2009).
# Among all 290,000 compounds or so, about 890 (0.31%) were called active. Rule as the data show it: active = inhibition mostly above about 52% (no sharp cut-off); inactive = mostly below about 76%. This excerpt belongs to a sample that is enriched for actives.
# Experiment: inhibitors of HIV fusion peptide binding, primary screen, biochemical, uHTS, fluorescence dequenching (AID 1986)
# Settings: cell-free peptide binding, 30 min, stronger effect = higher value
# [1] = measured here: repeat confirmation average inhibition, at 18.6 µM
Compound,inhibition (at 20 µM),inhibition [1]
Cc1cc(C)cc(NC(=O)c2cccn2-c2ncc(C(F)(F)F)cc2Cl)c1,2.6% (inactive),
O=C(CCCc1ccccc1)Nc1ccccn1,-1.4% (inactive),
COc1ccc(NC(=S)N(Cc2cccnc2)Cc2ccco2)cc1,-0.6% (inactive),
CC(=O)Nc1c(-c2cc(=O)oc3cc(C)ccc23)oc2ccccc12,-0.7% (inactive),
COc1ccnc(CN(C)C(=O)C2CCC(=O)N(Cc3cccc(C(F)(F)F)c3)C2)c1 (stereo unspecified),4.4% (inactive),
Cc1ccc(/C=C2\Oc3c(ccc(O)c3CN3CCN(C)CC3)C2=O)cc1,45.4% (inactive),
CCOC(=O)CNC(=O)Cn1cnc2c(nnn2-c2ccccc2)c1=O,-0.8% (inactive),
COc1cc2[nH]c(=S)nc(NCCCOC(C)C)c2cc1OC,-2.4% (inactive),
COCCCNC(=O)c1ccc(CS(=O)(=O)c2cccc(C(F)(F)F)c2)o1,-1.7% (inactive),
CC(=O)Nc1ccc(NS(=O)(=O)c2cc([N+](=O)[O-])ccc2C)cc1,0.5% (inactive),
O=C(CCl)Nc1nc(-c2ccco2)c(-c2ccco2)s1,64.5% (active),
CCN(CC)Cc1c(O)ccc2c1O/C(=C\C=C\c1ccccc1)C2=O,116% (active),143%
Cc1cc(C)c(NC(=O)CSc2nc3ncc(Cl)cc3[nH]2)c(C)c1,2.2% (inactive),
O=C(N=Nc1c(O)[nH]c2ccccc12)c1ccc(CN2CCOCC2)cc1,-1.7% (inactive),
N=C1/C(=C\c2coc3ccccc3c2=O)C(=O)N=C2SC(c3ccncc3)=NN12,146% (inactive),
CC1=CC(=O)c2c(O)ccc(O)c2C1=O,68.3% (active),
COc1cc(N2CCCC2)c(OC)cc1/C=C(/C#N)c1ccc(F)cc1,15.6% (inactive),
CCOc1ccc(N(C(=O)c2snc(C(N)=O)c2N)C(CC)C(=O)NC2CCCC2)cc1 (stereo unspecified),1.8% (inactive),
COc1cc2c(cc1O)CC[n+]1cc3c(OC)c(OC)ccc3cc1-2,0.6% (inactive),
CCOC(=O)/C(=C/C1=CC(=C/N(C)C)/C(=O)O1)C(C)=O,59.4% (active),65.4%
Cc1cccc(C)c1Nc1nnc(SCC(=O)c2ccc3c(c2)NC(=O)CO3)s1,0.2% (inactive),
COC(=O)c1c(/N=C/NOCc2ccc(Cl)cc2)sc2c1CCN(c1ncc(C(F)(F)F)cc1Cl)C2,-1.7% (inactive),
COc1c(O)cc2c(c1O)C(=O)CC(c1ccccc1)O2 (stereo unspecified),-1.5% (inactive),
CC(C)(C)N/N=C/c1c(O)n(-c2ccc(Cl)cn2)c(=O)c2ccccc12,4% (inactive),

Compound,inhibition (at 20 µM),inhibition [1]
CCOC(=O)NC(=O)CSc1nc(C)cc(C(F)(F)F)c1C#N,4.9% (inactive),
O=C(CN1c2ccccc2Sc2ccccc21)N/N=C/c1ccc(Cl)cc1,-1% (inactive),
CCCCC1=CC2=CC(=O)C(C)(OC(=O)CCc3ccccc3)C(=O)C2=CO1 (stereo unspecified),41.7% (inactive),
Nc1ccc2nc3c(=O)n(C4CCCCC4)c(=O)[nH]c3nc2c1,146% (inactive),
O=C(O)/C=C/c1ccc([N+](=O)[O-])o1,5.1% (inactive),
CCOc1ccc(C(=O)Nc2ccc3c(c2)C(=O)NC3=O)cc1,2.2% (inactive),
Cc1c(C(=O)Nc2ccccc2)cn2c(nc3ccccc32)c1C#N,3.1% (inactive),
Cc1c(Cl)cccc1NC(=O)N1CCCC1,0.6% (inactive),
O=C(OCc1cncs1)c1cccs1,0% (inactive),
O=C(O)COc1ccccc1C(Nc1ccccn1)c1cc(Cl)c2cccnc2c1O (stereo unspecified),56.9% (active),
O=C(Nc1ccc(F)cc1F)C1CCN(C(=O)c2ccc(Br)cc2)CC1,1.2% (inactive),
Clc1ccc(Cn2c(/C=C/c3ccco3)nc3ccccc32)cc1,58.4% (active),
COc1ccc(C2/C(=C(/O)c3ccc(F)cc3)C(=O)C(=O)N2c2ccccn2)cc1OC (stereo unspecified),0.2% (inactive),
Cc1ccc(N/C=C2\CCCCC2=O)nc1,0.7% (inactive),
O=C1NC(=O)/C(=C/c2ccccc2OCc2ccccc2)S1,31.6% (inactive),
O=C(O)CSc1cc(C(=O)c2ccccc2O)cn2c(=O)c3c(-c4ccccc4)csc3nc12,59.6% (active),
COc1cc(OC)c(/C=N/n2c(C)nnc2C)c(OC)c1,-1.2% (inactive),
CCc1ccc(-c2cc3c(=O)n(CC(=O)NCCN4CCCCC4C)nc(C)n3n2)cc1 (stereo unspecified),-0.3% (inactive),
Cc1ccc(/C=C(\C#N)C(=O)NCC2CCCO2)o1 (stereo unspecified),0.2% (inactive),
CCOC(=O)c1cnc2c(N=Nc3ccccc3)c(N)nn2c1N,-0.1% (inactive),
O=C(Nc1ccccc1C(=O)O)c1cccc(C(=O)Nc2ccccc2C(=O)O)c1,34.2% (inactive),
O/C(=C\c1nc2ccccc2[nH]1)c1cccs1,14.3% (inactive),
Cn1cc(/C=N/NC(=O)c2cc3cc(Br)ccc3o2)c2ccccc21,4.4% (inactive),
Cc1ccccc1N1C(=O)c2cccc3c(N(C)CCO)ccc(c23)C1=O,2.4% (inactive),

Compound,inhibition (at 20 µM),inhibition [1]
Cc1c(C(=O)NN)sc(=S)n1C,-1.3% (inactive),
CCNc1nc(NC(C)C)nc(SCCOC(=O)c2ccccc2)n1,2.3% (inactive),
CN1CCN(c2ccc(NC(=O)COc3ccccc3[N+](=O)[O-])cc2)CC1,-1.4% (inactive),
O=C(c1cscn1)N1CCCC(N2CCN(c3ccc(F)cc3)CC2)C1 (stereo unspecified),-1.2% (inactive),
Cc1cc(-c2ccccc2)n2ncnc2n1,0.4% (inactive),
O=C(/C=C/c1ccco1)Nc1cccc(NC(=O)/C=C/c2ccco2)n1,93.3% (inactive),1.5%
COc1ccc(-c2cc(C(F)(F)F)c(C#N)c(SCC(=O)O)n2)cc1,2.9% (inactive),
Cc1occc1-c1nnc(SCC(=O)N2CCN(c3ccccc3F)CC2)n1C,0.2% (inactive),
N#C/C(=C\c1ccco1)c1nc2ccccc2s1,146% (inactive),
N#C/C(=N\Nc1cccc([N+](=O)[O-])c1)C(=O)c1ccc(Br)cc1,63.4% (active),
Cc1cc(/C=C2\SC(=S)N(Cc3ccco3)C2=O)c(C)n1-c1cccnc1,53.6% (active),94.4%
Cc1ccccc1N=Cc1cccc(O)c1O,64.9% (active),
Cc1ccc(-c2csc3ncnc(SCC(=O)O)c23)cc1,0.9% (inactive),
CCCN(CCC)S(=O)(=O)c1ccc(C(=O)OCCN2C(=O)c3cccc4c(N5CCOCC5)ccc(c34)C2=O)cc1,63.4% (active),
Cc1ccc(CSc2nc3ccccc3c(=O)n2CCCC(=O)NCc2ccco2)cc1,-1.1% (inactive),
N#Cc1cccc(NC(=O)CSc2ccc3c4c(cccc24)C(=O)c2ccccc2-3)c1,74.2% (active),
C/C=C\C=C/C(=O)Nc1cccc(C2=NOC3(C2)C[C@H](C(N)=O)N(C(=O)c2ccc(OC)cc2)C3)c1 (stereo partly specified),5.2% (inactive),
COc1cc(/C=N/NC(N)=O)cc([N+](=O)[O-])c1O,-1.1% (inactive),
O=C(Nc1cccc(C(=O)N2CCCCC2)c1)c1ccccc1Br,-1.4% (inactive),
O=C(CCN1C(=O)c2ccc([N+](=O)[O-])cc2C1=O)Nc1nccs1,-0.3% (inactive),
O=C(c1ccccc1)N1N=C(c2ccccc2)CC1c1ccccc1 (stereo unspecified),1.1% (inactive),
N#Cc1c(NC(=S)NC(=O)c2ccccc2)sc2c1CCCC2,0.9% (inactive),
C=CCN1C(=O)/C(=C/c2ccccc2)S/C1=N/c1nccs1,1.5% (inactive),
Cc1ccc(-c2cc3c(n2-c2ccc(C(=O)O)cc2)CCCC3=O)cc1,9.8% (inactive),

Compound,inhibition (at 20 µM),inhibition [1]
COc1cc(/C=C(\C#N)c2nc3ccc(C)cc3[nH]2)c([N+](=O)[O-])cc1OC,-2.7% (inactive),
COc1ccc2c(c1OC)C[N+]1([O-])CCc3cc4c(cc3C1C2)OCO4 (stereo unspecified),-1.5% (inactive),
CCOc1ccc(/C=C/C2=Cc3c(sc(NC(=O)CSc4n[nH]c(N)n4)c3C#N)C(C)(C)C2)cc1,62.3% (active),
Cc1cc(C)c2nc(-n3nc(C)cc3N)cc(C)c2c1,-0.5% (inactive),
O=C(N/N=C/c1cccc([N+](=O)[O-])c1O)C(O)(c1ccccc1)c1ccccc1,11% (inactive),
COc1cc(C(=O)Oc2cc(C)[nH]c(=O)c2[N+](=O)[O-])cc(OC)c1OC,0.4% (inactive),
Cc1ccc(C(=O)O)cc1-c1ccc(/C=C2\SC(=O)N(CC(=O)Nc3ccc4c(c3)OCO4)C2=O)o1,69.1% (inactive),25.2%
O=C(Nc1ccccc1)c1ccc(NCC2CCCO2)c(S(=O)(=O)N2CCOCC2)c1 (stereo unspecified),-0.2% (inactive),
O=C(Nc1cccc(NC(=O)c2ccc([N+](=O)[O-])o2)c1)c1ccco1,0.6% (inactive),
O=C(O)c1c(Cl)c(Cl)c(Cl)c(Cl)c1C(=O)N1CCOCC1,4.1% (inactive),
CNc1ccc(Br)cc(C(=O)/C=C/c2ccc(Cl)cc2Cl)c1=O,61.5% (active),
COc1cc(/C=N/NC(=O)c2cccc(S(=O)(=O)N3CCCCC3)c2)cc(Br)c1O,1.7% (inactive),
CCOc1ccc2nc(NC(=O)CSc3ccc(Cl)cc3)sc2c1,-1.6% (inactive),
CC(C(=O)Nc1ccc(C(=O)O)c(O)c1)N1C(=O)/C(=C\c2ccco2)SC1=S (stereo unspecified),78.3% (active),
Cc1ccc(NC(=O)CSCc2cc(=O)n3cc(C)sc3n2)c(C)c1,0% (inactive),
COCCCn1c(=O)/c(=C\c2cccc(OC)c2OC)s/c1=C(/C#N)C(=O)Nc1ccc(C(=O)O)cc1,54.1% (inactive),33.7%
COCCNC(=O)C(c1ccc(F)cc1)N(Cc1ccco1)C(=O)CCC(=O)Nc1ccccn1 (stereo unspecified),-1.2% (inactive),
O=C1OC(c2ccco2)=N/C1=C\c1ccc(-c2cccc(C(F)(F)F)c2)o1,55.6% (active),164%
COc1cc(/C=C2/C(=O)NN(c3cccc(Cl)c3)C2=O)cc(OC)c1O,104% (active),80.5%
O=C(Nc1nccs1)c1cc(S(=O)(=O)N2CCCCC2)ccc1Cl,-1.5% (inactive),
COC/C=C/C1=CC2=CC(=O)C(C)(OC(=O)C3CCCC3)C(=O)C2=CO1 (stereo unspecified),35.3% (inactive),
